Source: PubChem BioAssay AID2514 (National Center for Advancing Translational Sciences (NCATS), 2010)
Inconclusive results are not listed. Calls of active or inactive are those of the source. Calls come from the whole dose curve; as a rule, active = well fitted activation curve with a large enough effect; inconclusive = small, poorly fitted or top-dose-only effect; inactive = no such curve, though single readings can be large or run the other way.

Experiment: Confirmation Concentration-Response Assay for Enhancers of SMN2 Splice Variant Expression for Probe SAR
Conditions: HEK293 SMN2 exon7 splicing luciferase reporter, luminescence
Source text: NIH Chemical Genomics Center [NCGC] NIH Molecular Libraries Probe Production centers Network [MLPCN] MLPCN Grant: R03 MH084179-01 Assay Submitter (PI): Elliot Androphy NCGC Assay Overview: Spinal muscular atrophy (SMA) is caused by insufficient levels of the survival motor neuron protein SMN. The SMN locus on chromosome 5q13 contains two inverted copies of SMN called SMN1 and SMN2 which are 99% identical at the amino acid level. SMN1 is a fully functional protein and SMN2 skips exon 7 90% of the time. Skipping of exon 7 produces non-functional protein product. 10% of the SMN2 protein includes exon 7 and is fully functional. In the SMA disease state, mutations in the SMN1 locus are the cause of the disease state. Because only 10% of SMN2 is of the fully functional form, it is not sufficient to overcome the deficiency produced by the loss of the SMN1 product. A therapy that either increase the amount of SMN2 product made or to increase the inclusion of exon 7 has been proposed for the treatment of SMA. We have designed an assay to identify small molecules that can increase the amount of functional SMN2 product by appending a luciferase reporter gene after the native SMN2 gene, such that inclusion of exon 7 in the expressed product places the luciferase sequence in frame, thus generating functional luciferase enzyme. […]

## Brc1ccc(-c2csc(N3CCCCC3)n2)cc1
  Potency: 13.7 µM (active)
